Bioassay records: PubChem BioAssay, National Center for Advancing Translational Sciences (NCATS)
PGK inhibitor: qHTS Assay to Find Inhibitors of Phosphoglycerate Kinase. Phosphoglycerate kinase, glycosomal (Trypanosoma brucei brucei), P07378. Potency, µM (series often up to 57.5 µM), inactives show at the top dose activity change, negative = inhibition, hits mostly inhibitors. PGK/GAPDH coupled, Kinase-Glo luminescence, 60 min. actives 0.043% (n = 380,000); further: potency means the concentration at half of the fitted maximal effect; on the % scale 0 is the no-effect control and ±100 the full control effect; nearly all actives have a fitted effect of over 60% in size
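Luminescent ATP detection (Kinase-Glo Plus) follows a 60-minute room-temperature incubation, with wells lacking PGK as controls. Buffer: 100 mM TEA (pH 7.6), 5 mM MgCl2, 0.01% Tween-20. Coupling enzyme GAPDH (100 nM final) supplies unstable 1,3-BPG in-well.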
PI5P4Ka inh: qHTS for Inhibitors of phosphatidylinositol 5-phosphate 4-kinase (PI5P4K). Phosphatidylinositol 5-phosphate 4-kinase type-2 alpha (Homo sapiens), P48426. PI5P4Kalpha enzyme, ADP-Glo luminescence, 60 min; hits give low values. max response, %. actives 1.2% (n = 330,000); active means max response of -50% or lower; inconclusive means between -30% and -50%; inactive means -30% or higher; further: value at the top dose of about 77 µM; on the % scale 0 is the no-effect control and ±100 the full control effect
Target sequence (P48426 whole entry, looked up): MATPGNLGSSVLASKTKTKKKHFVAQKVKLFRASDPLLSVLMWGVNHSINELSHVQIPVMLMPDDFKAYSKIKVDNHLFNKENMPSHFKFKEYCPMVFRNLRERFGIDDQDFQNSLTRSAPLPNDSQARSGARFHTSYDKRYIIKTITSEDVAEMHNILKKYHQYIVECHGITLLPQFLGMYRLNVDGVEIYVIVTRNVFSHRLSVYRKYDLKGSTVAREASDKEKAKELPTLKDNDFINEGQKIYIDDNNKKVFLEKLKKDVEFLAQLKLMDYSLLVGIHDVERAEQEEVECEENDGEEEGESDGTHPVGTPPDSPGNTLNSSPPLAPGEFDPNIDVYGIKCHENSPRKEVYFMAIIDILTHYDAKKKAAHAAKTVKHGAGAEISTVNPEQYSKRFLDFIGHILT
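Compounds were pin-transferred onto PI5P4Kalpha and substrate in HEPES pH 7.4 buffer with EGTA, CHAPS and 5% DMSO. ATP (5 microM final) started the reaction, which ran 60 minutes at room temperature before ADP-Glo detection.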
FEN1 inh: qHTS Assay for the Inhibitors of Human Flap endonuclease 1 (FEN1); P39748; Recombinant FEN1 flap cleavage, fluorescence, 15 min; AID 588795, 2011; actives 0.35% (n = 390,000); Potency, µM (top dose mostly 114 µM), for the others: at the highest dose activity change, negative = inhibition, hits mostly inhibitors; further: potency means the concentration at half of the fitted maximal effect; on the % scale 0 is the no-effect control and ±100 the full control effect; nearly all actives have a fitted effect of over 65% in size
Target sequence (P39748 whole entry, looked up): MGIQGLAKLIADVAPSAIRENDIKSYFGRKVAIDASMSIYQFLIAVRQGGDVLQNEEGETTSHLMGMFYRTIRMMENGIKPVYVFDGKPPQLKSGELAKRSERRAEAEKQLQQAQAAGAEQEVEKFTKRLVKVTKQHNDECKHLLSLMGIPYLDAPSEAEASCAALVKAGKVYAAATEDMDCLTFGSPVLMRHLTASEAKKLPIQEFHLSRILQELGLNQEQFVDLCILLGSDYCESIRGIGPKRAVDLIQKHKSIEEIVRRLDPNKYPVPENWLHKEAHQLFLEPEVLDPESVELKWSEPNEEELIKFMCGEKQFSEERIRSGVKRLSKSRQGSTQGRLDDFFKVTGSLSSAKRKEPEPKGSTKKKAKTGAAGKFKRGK
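Nuclease activity of 10 nM FEN1 was measured after 15 min of room-temperature exposure to titrated compounds, by adding 50 nM flap substrate and reading plates at 0 and 15 min.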
WRN helicase inh: qHTS for Inhibitors of WRN Helicase. WRN helicase unwinding, fluorescent forked duplex, kinetic. Potency, µM (titrated, usually from 114 µM), for the others: at the highest dose activity change, negative = inhibition, actives largely listed as inhibitors. actives 0.46% (n = 360,000). AID 651768, 2012; further: potency means the concentration at half of the fitted maximal effect; on the % scale 0 is the no-effect control and ±100 the full control effect; nearly all actives have a fitted effect of over 55% in size
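WRN at 20 nM final preincubated with compound 15 min at room temperature; reaction started with 100 nM fluorophore/quencher forked duplex oligonucleotide and 2 mM ATP final. Unwinding followed kinetically by red fluorescence (ex 525, em 598 nm).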
GRP78 ERSR act: qHTS for Inducers of the Endoplasmic Reticulum Stress Response (ERSR) in Human Glioma: qHTS | U87-MG GRP78 promoter luciferase reporter, 16 h | Potency, µM, for inactives: at the top dose activation, actives largely listed as activators | actives 0.02% (n = 420,000); further: potency means the concentration at half of the fitted maximal effect; series mostly up to about 76 µM; % of control where 0% means no effect; nearly all actives have a fitted effect of over 35% in size
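Stably transfected U87-MG glioma cells carrying a GRP78-based luciferase sensor; 16 h compound incubation. Luminescence end-point read 10 min after Bright-Glo addition at room temperature.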
Pin1 inhibitor: qHTS Assay to Find Inhibitors of Pin1. Peptidyl-prolyl cis-trans isomerase NIMA-interacting 1 (Homo sapiens), Q13526. Pin1 FP peptide displacement, HiFluor488, 10 min. Potency, µM (series often up to 115 µM), without a hit: at the highest dose activity, negative = inhibition, most hits filed as inhibitors. actives 0.009% (n = 390,000); active means well fitted inhibition curve with a large enough effect in the polarisation, with a control signal flat, not every such curve was filed as active; inconclusive means small, poorly fitted or top-dose-only effect, or effect the other way, or a change in a side signal; inactive means no such curve, though single readings can be large or run the other way; the % refers to the polarisation; further: potency means the concentration at half of the fitted maximal effect; on the % scale 0 is the no-effect control and ±100 the full control effect
* hit, by the source's call; i = inactive; ? = inconclusive; · = no result shown; [ ] = remark or other dose. An excerpt weighted towards active compounds, which were near 1.3% of everything screened. Unless noted, the call rests on the fitted dose curve; in most records, active means well fitted curve in the direction sought with a large enough effect; inconclusive means small, poorly fitted or top-dose-only effect, or another doubt; inactive means no such curve, though single readings can be large; an effect the other way counts as inactive or inconclusive.

SMILES | PGK inhibitor | PI5P4Ka inh | FEN1 inh | WRN helicase inh | GRP78 ERSR act | Pin1 inhibitor
CC1=[N+](C)c2ccc3ccccc3c2C1(C)C | -2% | -5 | ? | 25µM* | -5% | -6%
C=CCOc1ccc(C=NNc2ccc(S(=O)(=O)Nc3ccccc3C(=O)O)cc2[N+](=O)[O-])cc1OC | ? | -83* | ? | 50µM* | -4% | ·
CCOC(=O)c1c(N2C(=O)Nc3ccccc3N2O)n[nH]c1-c1cccc(OC)c1 | -5% | -52* | -4% | 1% | -2% | 1%
CCCn1c(=NC(=O)CS(=O)(=O)c2ccccc2)sc2cc(S(C)(=O)=O)ccc21 | -4% | 1 | -8% | -1% | -1% | -1%
CN(CCO)C(=O)c1cn(C2CCN(Cc3c(F)cccc3Cl)CC2)nn1 | · | · | · | · | -4% | ·
COc1ccc(Cc2nnc(Nc3ccccc3)s2)cc1Br | -9% | 2 | ? | 56µM* | -4% | -10%
COc1cc(/C=C2\C(=N)N3N=C(S(C)(=O)=O)SC3=NC2=O)ccc1OS(=O)(=O)c1ccc(C)cc1 | 0% | -80* | -15% | -24%[11.6 µM] | -2% | ?
N=c1c2c(ncn1-c1ccccc1)Oc1ccc3ccccc3c1C2c1ccc2c(c1)OCO2 (stereo not given) | · | · | · | · | · | 84%
O=C1NC(=S)S/C1=C\c1ccc(SCc2ccco2)o1 | 14µM* | -99* | ? | 8.9µM* | -3% | ?
COc1cc(C2CC(=O)Oc3ccc(O)cc32)cc(OC)c1OC (stereo not given) | · | · | · | · | 50µM* | ·
Cc1ccc(NC(=O)CSc2nnc(-c3ccco3)c(-c3ccco3)n2)cc1 | -5% | -75* | ? | 40µM* | -4% | ?
O=C(c1ccccc1O)N(Cc1ccccc1)Cc1cccs1 | · | · | · | · | · | -6%
CCOC(=O)c1c(C)nc2c(c1-c1cc(OC)ccc1OC)C(=O)c1ccccc1-2 | -3% | 0 | -16% | 0% | -3% | 0%
COc1ccc(C(=O)OCC(=O)c2ccco2)cc1[N+](=O)[O-] | -9% | -59* | · | -11% | -1% | ·
COc1ccc(-n2c(CNC(=O)c3cccc(OC)c3OC)nnc2SC)cc1 | · | · | · | · | -6% | ·
CCc1nc2cc(C(=O)N[C@H]3CCCCNC3=O)cc(NC(=O)c3ccccc3OC)c2n1C | · | · | · | · | -2% | ·
Clc1ccc2c(N/N=C/c3cccnc3)ccnc2c1 | 1% | -2 | ? | -14% | -2% | ?
CCn1cnc2c(Nc3ccc(Cc4cccnc4)cc3)nc(C#N)nc21 | · | · | · | · | · | 1%
Cc1ccc(CNc2ncnc3sc(C(=O)N4CCC[C@H]4C(N)=O)c(C)c23)o1 | · | · | · | · | -6% | ·
CC(C)OC(=O)c1c2c(n3ccccc13)C(=O)c1ccccc1C2=O | 1% | 0 | ? | 89µM* | 0% | ?
O=C1NC(=NCc2ccccc2)S/C1=C\c1ccccc1 | 1% | -5 | 0% | -1% | 3% | -7%
CCN(CC)C1CCN(C(=O)c2cnn(-c3nccc(-c4ccccc4OC)n3)c2-c2ccco2)C1 (stereo not given) | · | · | · | · | -5% | ·
COc1cccc2c(C)nc(Nc3nc(CSc4nnc(C)s4)cc(=O)[nH]3)nc12 | 9% | -17 | 50µM* | -7%[57.1 µM] | -7% | ?
O=C(CSc1nc2sc3c(c2c(=O)n1-c1ccccc1)CCCC3)N/N=C/c1ccccc1C(=O)O | ? | -13 | 50µM* | 0% | 1% | 1%
COc1ccc(-n2c(SCC(=O)O)nc3sc4c(c3c2=O)CCCC4)cc1 | 9% | 0 | -21% | -1% | -1% | -5%
SMILES | PGK inhibitor | PI5P4Ka inh | FEN1 inh | WRN helicase inh | GRP78 ERSR act | Pin1 inhibitor
COc1ccc(C(=O)OCC(=O)Nc2ncc([N+](=O)[O-])s2)cc1OC | ? | -77* | 35µM* | 50µM* | 2% | ·
CCc1nc2cc(C(=O)N3CCC[C@H]3CO)cc(NC(=O)c3ccccc3OC)c2n1C | · | · | · | · | -2% | ·
CCCC1=NN2C(=N)/C(=C\c3ccc(SCc4ccco4)o3)C(=O)N=C2S1 | -20% | -56* | ? | 40µM* | -3% | ?
COc1cc(/C=N/N=C2/C(=O)Nc3ccccc32)ccc1O | -17% | -17 | -29% | -15% | 7% | -3%
COCCC1CCCCN1Cc1nc(N2CCCC2)c2cc(OC)c(OC)cc2n1 (stereo not given) | · | · | · | · | -1% | ·
O=C1c2ccccc2-c2onc3ccc(NCc4ccco4)c1c23 | -18% | -20 | 8.9µM* | ? | -6% | ?
COC(=O)c1sccc1S(=O)(=O)N1CCC(n2c(CC3CCCC3)nc3cccnc32)CC1 | · | · | · | · | -4% | ·
Cc1cc2c(s1)c1cnn(Cc3c(F)ccc(Cl)c3F)c(=O)c1n2C | · | · | · | · | · | 1%
COc1ccc(Br)cc1/C=N/NC(=O)c1cc(OC)c(OC)c(OC)c1 | i | 2 | -2% | -22%[57.1 µM] | -2% | 0%
COc1ccc(CNc2oc(/C=C/c3cc(OC)c(OC)c(OC)c3)nc2C#N)cc1 | 7% | · | -13% | · | 32µM* | ?
COc1ccc(C(=O)OCC(=O)c2cc(OC)ccc2OC)c(OC)c1 | 9% | 0 | -3% | -14% | -2% | -4%
CCc1ccc(N=C2NC(=O)/C(=C/c3cc(OC)c(OC)c(OC)c3)S2)cc1 | -11% | 7 | 15% | -27% | 13% | 6%
CC(=O)Nc1ccccc1-c1nc(CNC(=O)c2ccc(-n3cccn3)cc2)c(C)o1 | · | · | · | · | 1% | ·
O=C(O)C1Nc2c(O)cccc2C2C=CCC12 (stereo not given) | ? | -81* | 40µM* | 11µM* | -5% | ·
CCCCc1c(-c2ccccc2)ncn1CCc1ccccc1OC | · | 2 | · | -2% | · | ·
O=C1N/C(=N/NC(=O)c2cccc3ccccc23)S/C1=C\c1ccccc1OCc1ccccc1 | -2% | -55* | ? | 56µM* | -8% | 23%
COc1ccc(C(=O)CSc2nnc(-c3ccco3)c(-c3ccco3)n2)cc1 | ? | -57* | ? | ? | 4% | ?
CCOC(=O)C1=C(Cc2ccc(OC)cc2)C(=O)c2ccccc2C1=O | -6% | · | ? | 50µM* | ? | ?
O=C1CC(c2ccccc2)CC2=C1C1(CCCCC1)N=C(Nc1nc3ccccc3o1)N2 (stereo not given) | · | · | · | · | · | -4%
CCOc1cc2c(c3c1C(c1ccccc1)N(S(=O)(=O)c1ccc(C)cc1)C3)C(=O)C=CC2=O (stereo not given) | · | -85* | · | -6% | -12% | ·
